Screening data (PubChem BioAssay)
Most compounds without a hit are left out; they make up all but 3.3% or so of the library.
Giardia FBPA inh – qHTS Assay for Inhibitors of Fructose-1,6-bisphosphate Aldolase from Giardia Lamblia; A8B2U2; purified Giardia FBPA; Potency, µM (top dose mostly 59.6 µM), for inactives: at the top dose activity, negative = inhibition, most hits filed as inhibitors; 0.71% of 290,000 active; AID 2451, 2010; note: nearly all actives have a fitted effect of over 55% in size
Target sequence (A8B2U2 whole entry, looked up): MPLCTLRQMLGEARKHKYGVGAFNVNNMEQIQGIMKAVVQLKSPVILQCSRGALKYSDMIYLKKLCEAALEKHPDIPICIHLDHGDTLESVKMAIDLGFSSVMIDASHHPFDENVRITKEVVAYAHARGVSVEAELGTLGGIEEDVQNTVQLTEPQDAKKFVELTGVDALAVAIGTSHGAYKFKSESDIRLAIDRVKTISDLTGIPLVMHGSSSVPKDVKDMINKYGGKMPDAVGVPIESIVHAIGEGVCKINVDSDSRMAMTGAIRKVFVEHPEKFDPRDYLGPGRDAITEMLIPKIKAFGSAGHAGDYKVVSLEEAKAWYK
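40 nM FBPA preincubated 10 min at RT with compound (up to 57.5 uM final), then substrate plus GAPDH/TPI/NAD/arsenate coupling and diaphorase/resazurin added. Fluorescence read after 20 min at RT, 525/598 nm.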
RE007 growth inh – qHTS Assay for Inhibitors of the HIV-1 protein Vpr. S. pombe RE007 Vpr strain, BacTiter-Glo ATP luminescence, 24 h. Potency, µM (highest dose often 92.2 µM), inactives show top-dose activity change, negative = less growth, most hits filed as inhibitors. 0.21% of 360,000 active. AID 651644, 2012; active = well fitted falling curve with a large enough effect; inconclusive = small, poorly fitted or top-dose-only effect; inactive = no such curve, though single readings can be large or run the other way; note: nearly all actives have a fitted effect of over 50% in size
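Fission yeast RE007 carrying one integrated HIV-1 vpr copy, seeded at OD 0.01 in PMG+AL medium with 23 nL pinned compound. Grown 24 h at 30 degrees; viability read by BacTiter-Glo luminescence after 5 min.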
Sm TGR inh – qHTS Assay for the Inhibitors of Schistosoma Mansoni Peroxiredoxins; Schistosoma mansoni thioredoxin glutathione reductase (TGR), Q962Y6; purified TGR, DTNB reduction, TNB absorbance 405 nm; AID 485364, 2010; Potency, µM (series often up to 114 µM), for the others: at the highest dose activity change, negative = inhibition, usual class: inhibitors; 3% of 360,000 active; note: nearly all actives have a fitted effect of over 60% in size
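First, TGR (20 nM dispensed) and NADPH were mixed with compound. Second, a 15 min room-temperature incubation followed. Third, further NADPH and then DTNB were added to start the reaction. Finally, TNB absorbance was monitored kinetically.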
TbPYK inhibitor – qHTS of Trypanosoma Brucei Inhibitors; pyruvate kinase (Trypanosoma brucei), Q57TT1; TbPYK enzyme, Kinase-Glo Plus ATP luminescence, 45 min; Potency, µM (highest dose often 76.8 µM), without a hit: top-dose activity, negative = inhibition, usual class: inhibitors; 0.12% of 410,000 active; AID 624173, 2012; note: nearly all actives have a fitted effect of over 50% in size
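Activity of T. brucei pyruvate kinase was followed by Kinase-Glo Plus luminescence after the enzyme reacted 45 min at room temperature with 130 uM ADP (final) and substrate. Test compounds were added before ADP at multiple concentrations.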
LmPK inh – qHTS Assay for Inhibitors of Leishmania Mexicana Pyruvate Kinase (LmPK); Q27686; purified LmPK, Kinase-Glo ATP luminescence, 1 h; Potency, µM (doses to about 57.5 µM), for inactives: at the highest dose activity change, negative = inhibition, actives largely listed as inhibitors; 0.37% of 290,000 active; AID 1721, 2009
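0.1 nM LmPK, 0.5 mM PEP, 0.1 mM ADP; 50 mM imidazole pH 7.2, 7 mM MgCl2, 50 mM KCl; 1 h RT. Kinase-Glo luminescence readout, normalized to no-enzyme (full inhibition) and uninhibited wells.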
An asterisk follows results filed as active; ? = inconclusive; . = no result given; [ ] = another dose, or the depositor's remark. Unless noted, calls come from the whole dose curve; as a rule, active = well fitted curve in the direction sought with a large enough effect; inconclusive = small, poorly fitted or top-dose-only effect, or another doubt; inactive = no such curve, though single readings can be large; an effect the other way counts as inactive or inconclusive. % is set by controls: 0 for no effect and ±100 for the full control effect; potency is the fitted concentration of half-maximal effect.

SMILES | Giardia FBPA inh | RE007 growth inh | Sm TGR inh | TbPYK inhibitor | LmPK inh
CCC1(C)Cc2nc3[nH]c(=S)n(-c4ccc(C)cc4)c(=O)c3cc2CO1 (stereo unspecified) | 0.1% | 0.6% | 6.31µM* | 0.4% | 4.2%
Nc1cccc(-c2nc3ccccc3[nH]2)c1 | 1.0% | -1.9% | -0.7% | -6.6% | ?
Cc1ccc(C(=O)NC(=S)NNS(=O)(=O)c2ccc(C)cc2)cc1 | ? | -14.7% | 22.4µM* | -13.2% | 9.8%
N#Cc1cc(-c2ccccc2)[nH]c1-c1nccc2ccccc12 | -9.1% | . | 18.6% | -1.7% | 1.2%
CN(C)CCn1nnnc1SCC1=C(C(=O)O)N2C(=O)[C@@H](NC(=O)Cc3csc(N)n3)[C@@H]2SC1 | -22.8%[21.7 µM] | . | . | -6.0%[33.2 µM] | .
Cc1ccc2nc(N3CCN(c4ccccc4)CC3)c(C=O)c(=O)n2c1 | -10.9% | 15.2% | 44.7µM* | -6.3% | 3.5%
Cc1ccc(C(=O)NC(=S)NCC2CCCO2)cc1Br (stereo unspecified) | -1.0% | ? | 56.2µM* | -17.0% | -4.0%
Cc1cc(C(=O)NC(C)c2ccccc2)c2cc(F)ccc2n1 (stereo unspecified) | -0.8% | -8.1% | . | 3.5% | 3.7%
CC(=O)Nc1cccc(-c2ccnc3c2CC(C)(C(=O)Nc2ccc(Cl)c(C(F)(F)F)c2)O3)c1 (stereo unspecified) | . | 1.3%[18.4 µM] | . | 0.7% | .
CC(C)C[C@H](NC(=O)OC(C)(C)C)C(=O)NCC1CCC(C(=O)N[C@@H](Cc2ccccc2)C(=O)O)CC1 (stereo partly specified) | -4.4% | -6.7% | 10.1% | -12.3% | 3.5%
Cc1ccc(-c2ccc(C(=O)NCc3ccccc3)o2)c2ccccc12 | -14.0% | -10.7% | 39.8µM* | -2.4% | 0.0%
COc1ccc(CN2CCNC(=O)C2CC(=O)O)c(OC)c1 (stereo unspecified) | 0.0% | 8.1% | 35.5µM* | -5.7% | 0.6%
COc1cc(C2OCC3C(c4ccc(OC5OC(CO)C(O)C(O)C5O)c(OC)c4)OCC23)ccc1O (stereo unspecified) | -10.8% | -10.8% | 35.5µM* | -11.9% | 4.9%
COc1ccc(C(C)=O)cc1Cn1c(C)c(C(=O)NCc2cccc(C)c2)sc1=O | . | 1.4%[18.4 µM] | . | 1.1% | .
CSc1nc2nc3c(cc2c(=O)n1-c1cccc(C)c1)COC(C)(C)C3 | 4.9% | 2.9% | -10.8% | 1.2% | -4.3%
COc1ccc(C(=O)CCN2CCCCCC2)cc1 | -7.2% | 7.08µM* | 17.8% | 0.4% | 2.2%
COC(=O)c1ccc2c(c1)sc(=NC(=O)CCS(=O)(=O)c1ccccc1)n2C | . | 8.7% | 31.6µM* | -3.4% | .
COc1ccc(C(C)=O)cc1COC(=O)CCNS(=O)(=O)c1ccc(C)cc1 | . | 0.4% | 5.62µM* | -1.3% | .
N#Cc1ccsc1NC(=O)CSc1nncs1 | . | -15.7% | . | -13.8% | .
O=C(NCC1COc2ccccc2O1)Nc1ccccc1F (stereo unspecified) | -5.2% | -15.4% | -4.2% | 3.0% | 3.5%
O=C(CSc1ccc(Cl)cc1)Nc1nnc(-c2cccc([N+](=O)[O-])c2)s1 | 5.4% | 9.3% | 44.7µM* | -1.2% | 1.4%
O=C(CC1C(=O)NCCN1Cc1cccc(F)c1)NC1CCCCC1 (stereo unspecified) | . | 2.5% | 35.5µM* | 2.1% | -6.9%
CCN1CCN(CC(=O)Nc2sc3c(c2C#N)CCC(C)C3)CC1 (stereo unspecified) | 0.0% | -22.5% | ? | -5.3% | 5.1%
CCOc1cccc(/C(O)=C2/C(=O)C(=O)N(Cc3ccco3)C2c2ccncc2)c1 (stereo unspecified) | -12.1% | 7.0% | ? | -10.8% | 0.4%
CCn1c(-c2cc(C3CC3)nc3ccccc23)n[nH]c1=S | 19.7% | . | 44.7µM* | ? | -8.1%
Cc1ccc(NC(=O)[C@H](Cc2ccccc2)N2Cc3ccccc3C2=O)cc1F | . | . | 24.4% | -4.0% | .
